Assay outcomes from PubChem BioAssay.
TDP1 cell noCPT: qHTS for Inhibitors of human tyrosyl-DNA phosphodiesterase 1 (TDP1): qHTS in cells in absence of CPT; DT40 Tdp1-/- hTDP1 cells, no CPT, ATP luminescence, 48 h; Potency, µM (series often up to 46.2 µM), hits mostly inhibitors; 15% of 420,000 active; AID 686978, 2013; note: nearly all actives have a fitted effect of over 55% in size
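No-CPT arm: Tdp1-/-;hTDP1 DT40 cells (400/well) plus compounds, incubated ≥48 hr at 37 °C. Readout CellTiter-Glo luminescence.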
ALOX12 inh: Primary qHTS assay for inhibitors of human arachidonate 12S-lipoxygenase (ALOX12): Round 2. purified 12hLO, xylenol orange hydroperoxide absorbance. Polyunsaturated fatty acid lipoxygenase ALOX12 (Homo sapiens), P18054. Potency, µM (highest dose often 108 µM), actives largely listed as inhibitors. 1.1% of 580,000 active
Target sequence (P18054 whole entry, looked up): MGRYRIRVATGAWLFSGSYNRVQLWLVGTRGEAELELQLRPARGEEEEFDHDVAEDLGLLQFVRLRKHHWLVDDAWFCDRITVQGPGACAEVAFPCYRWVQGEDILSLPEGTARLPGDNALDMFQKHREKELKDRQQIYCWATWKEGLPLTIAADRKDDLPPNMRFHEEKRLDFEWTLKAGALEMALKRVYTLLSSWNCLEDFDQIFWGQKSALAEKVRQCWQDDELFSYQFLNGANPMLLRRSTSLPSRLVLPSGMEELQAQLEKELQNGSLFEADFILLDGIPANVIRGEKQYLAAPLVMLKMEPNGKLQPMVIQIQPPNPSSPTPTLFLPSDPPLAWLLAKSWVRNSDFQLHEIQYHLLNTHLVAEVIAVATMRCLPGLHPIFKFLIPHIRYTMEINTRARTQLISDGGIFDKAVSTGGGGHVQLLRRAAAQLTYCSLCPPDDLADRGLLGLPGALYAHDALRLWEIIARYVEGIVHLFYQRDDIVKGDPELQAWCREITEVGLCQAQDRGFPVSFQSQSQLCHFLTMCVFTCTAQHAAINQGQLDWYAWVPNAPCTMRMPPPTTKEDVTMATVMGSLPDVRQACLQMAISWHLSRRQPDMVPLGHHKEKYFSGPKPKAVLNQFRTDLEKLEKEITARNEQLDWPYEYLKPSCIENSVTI
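Hydroperoxide product was detected by ferrous iron/xylenol orange as the 573 to 405 nm absorbance ratio. Arachidonic acid at 40 uM (final) was turned over for 30 min at room temperature by 150 nM human 12hLO, pH 7.0 Hepes buffer, after 15 min compound preincubation.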
HT1080NT lethal: qHTS for induction of synthetic lethality in tumor cells producing 2HG: qHTS for the HT-1080-NT fibrosarcoma cell line; HT-1080-NT fibrosarcoma viability, CellTiter-Glo ATP luminescence, 48 h; Potency, µM (highest dose often 46.1 µM), most hits filed as cytotoxic; 1.6% of 360,000 active; AID 686970, 2013;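 note: NT is the 2HG producing partner of a matched IDH1 knockdown line; nearly all actives have a fitted effect of over 55% in size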
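Fibrosarcoma NT cells, 750 per well in 5% FBS RPMI, were exposed to compound for 48 hours. Viability: CellTiter-Glo luminescence.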
TDP1 cell CPT: qHTS for Inhibitors of human tyrosyl-DNA phosphodiesterase 1 (TDP1): qHTS in cells in presence of CPT. chicken DT40 Tdp1-/-;hTDP1 cells + 20 nM CPT, ATP luminescence, 48 h. 12% of 420,000 active. Potency, µM (highest dose often 46.2 µM), actives largely listed as inhibitors; note: nearly all actives have a fitted effect of over 55% in size
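Chicken DT40 Tdp1-/- cells complemented with human TDP1, 400 cells/well, exposed to compounds plus 20 nM camptothecin for at least 48 h at 37 C; viability read as ATP content by CellTiter-Glo luminescence.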
IL1B secr inh: qHTS for Inhibitors of Inflammasome Signaling: IL-1-beta AlphaLISA Primary Screen; THP-1 LPS/ATP IL-1B secretion, AlphaLISA, 16 h; active compounds read low; activity change, % at 57.5 µM; 4.7% of 360,000 active; in the data active = activity change below about -50%; inconclusive = mostly about -30% to -49%
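THP-1 cells pretreated 1 hr with compounds (up to 57.5 uM final), then stimulated with LPS (250 ng/mL final) plus ATP (1.25 mM final); secreted IL-1B measured by AlphaLISA after 16 hr, decreased signal indicating inhibition.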
HT1080 IDH1KD tx: qHTS for induction of synthetic lethality in tumor cells producing 2HG: qHTS for the HT-1080-IDH1KD cell line | HT-1080 IDH1 knockdown viability, ATP luminescence, 48 h | Potency, µM (highest dose often 46.1 µM), actives largely listed as cytotoxic | 2% of 360,000 active
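Using the IDH1-knockdown HT-1080 line run in the same batch and compound series as the NT line, viability after 48 h at 37 °C was determined by CellTiter-Glo luminescence and expressed as % activity.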
Numbers stand for hits; n = inactive; u = inconclusive; x = no result shown; [ ] = remark or other dose. The entries come from a sample that favours hits as a whole. Unless noted, calls come from the whole dose curve; as a rule, active = well fitted curve in the direction sought with a large enough effect; inconclusive = small, poorly fitted or top-dose-only effect, or another doubt; inactive = no such curve, though single readings can be large; an effect the other way counts as inactive or inconclusive.

SMILES	TDP1 cell noCPT	ALOX12 inh	HT1080NT lethal	TDP1 cell CPT	IL1B secr inh	HT1080 IDH1KD tx
NS(=O)(=O)c1ccc(NC(=S)N2CCN(c3ccc(Cl)c(Cl)c3)CC2)cc1	6.5µM	n	u	6.5µM	n	u
Cc1nn(-c2ccccc2)c(Oc2ccccc2F)c1CCC(=O)NCC1CC1	x	n	x	x	x	x
Cc1oc2cc(OCC(=O)NCC(=O)O)ccc2c(=O)c1-c1ccc(Cl)cc1	x	n	x	x	x	x
N#Cc1ccc(N2CCC(C(=O)NC(c3ccc(F)cc3)C3CCCC3)CC2)nc1 (stereo not given)	x	n	x	x	x	x
O=C(NC1CCCCC1)c1ccc(CSc2nc3ccncc3n2Cc2ccccc2F)cc1	u	n	x	u	x	x
CCN(CC)CCC(c1cc(OC)c(OC)c(OC)c1)c1c(O)cc(OC)cc1OC (stereo not given)	u	n	n	u	n	n
CCN(CC)S(=O)(=O)c1ccc(F)c(C(=O)NCC2COc3ccccc3O2)c1 (stereo not given)	x	n	x	x	x	x
COc1ccc(CNC(=O)COc2ccc3ccc(=O)oc3c2)cc1	x	n	x	x	x	x
CCN(CC)c1ccc(NC(=O)CCCN2C(=O)C(c3ccccc3)Oc3cccnc32)c(C)c1 (stereo not given)	10µM	n	x	18µM	x	x
CC(=O)c1ccc(N2CCN(C(=S)Nc3ccc(Cl)c(Cl)c3)CC2)cc1	n	n	n	u	n	n
CCOc1ncccc1C(=O)N1CCN(c2cc(Cl)ccc2C)CC1	0.65µM	n	1µM	0.82µM	n	1.3µM
CCCC(=O)Nc1cc(-c2ccccc2OC)[nH]n1	x	n	x	x	x	x
O=C(Cn1ccc2cc(Cl)ccc21)N1CCOCC1	x	n	x	x	x	x
Cc1ccc(C)c(N2CCN(C(=O)C3CCN(c4nc5ccc(C)cc5[nH]4)CC3)CC2)c1	2.3µM	u	x	4.1µM	x	x
O=[N+]([O-])c1ccc(S(=O)(=O)NN=Cc2ccc(Cl)c(Cl)c2)cc1	u	18µM	n	u	n	n
Fc1ccc(CNc2nc(-c3cccnc3)nc3ccccc23)cc1	18µM	u	n	u	-69	u
CC(C#N)(NC(=O)COc1ccccc1C(F)(F)F)C1CC1 (stereo not given)	x	n	x	x	x	x
COC(=O)c1ccc2c(c1)sc(=NC(=O)CCS(=O)(=O)c1ccccc1)n2C	u	n	n	u	n	n
O=C(COc1ccc(Br)cc1)OCCCC(=O)c1ccccc1	x	n	x	x	x	x
CSc1ccc(CN2CCC(C)(Oc3cccc(F)c3)C2)cc1 (stereo not given)	u	u	n	u	n	n
COc1cc(OC)nc(C(NC(=O)C2CCN(Cc3c[nH]c4ccccc34)CC2)c2ccc(Cl)cc2)n1 (stereo not given)	18µM	u	5.8µM	u	-61	n
Cc1ccccc1/C=N/Nc1nc2ccccc2[nH]1	u	n	n	u	-68	n
CC(C)c1nn2c(=O)cc(COC(=O)c3ccccc3NC(=O)c3cccs3)nc2s1	7.31µM	n	x	7.31µM	x	x
COc1ccc2[nH]c3c(c2c1)CCN1C(=O)C(CC(=O)NCCC2=CCCCC2)C[C@H](C(=O)N2CCOCC2)[C@@]31CCC1CCCC1 (stereo not given in full)	n	n	n	n	n	n
Cc1cccc(N2NC3(CCCC(C)C3)NC2=S)c1C (stereo not given)	x	8.9µM	x	x	x	x
SMILES	TDP1 cell noCPT	ALOX12 inh	HT1080NT lethal	TDP1 cell CPT	IL1B secr inh	HT1080 IDH1KD tx
CN1OC[C@@H]2CN(C(=O)C(C)(C)C)[C@H](c3ccc(-c4cc5ccccc5o4)cc3)C[C@@H]21	21µM	n	n	u	n	n
O=C(CN1C(=O)NC(c2ccc(Cl)cc2)C2=C1COC2=O)Nc1cc(F)cc(F)c1 (stereo not given)	x	11µM	x	x	x	x
Cn1c(NCc2cccnc2)nc2cc(-c3cccc(C(=O)NCCO)c3)sc2c1=O	n	n	n	9.2µM	u	n
COc1ccc(OC)c(C(=O)COC(=O)c2ccc(Cl)c(S(N)(=O)=O)c2)c1	x	n	x	x	x	x
COc1ccc(CCNC(=O)C2CCN(c3nc(Cl)nc4nc[nH]c34)CC2)cc1OC	x	n	x	x	x	x
O=C(c1ccc(-c2ccccc2)cc1)c1cc2ccccc2o1	x	n	x	x	x	x
CC(C)CCNC(=O)C1CCN(Cc2cccc(OCc3ccccc3)c2)CC1	u	n	u	n	-57	23µM
CCOC(=O)N1CCc2c(sc3c2c(=O)n(CCc2ccccc2)c(=O)n3CC(=O)Nc2ccccc2C)C1	8.2µM	n	x	8.2µM	x	x
CC(=O)Nc1ccc(S(=O)(=O)N2CC3(C)CC2CC(C)(C)C3)cc1 (stereo not given)	u	n	n	n	n	n
O=C(Nc1nc(-c2cccs2)cs1)c1ccc([N+](=O)[O-])o1	21µM	u	u	u	-90	u
CCCN(CC(=O)Nc1ccccc1C)C(=O)c1ccc(COc2ccccc2)cc1	u	n	n	23.1µM	n	n
CCC(C)NC(=O)c1ccc2c(c1)OCCCO2 (stereo not given)	x	n	x	x	x	x
CC(C)S(=O)(=O)C1=NSC2=NC(=O)/C(=C\c3ccc(-c4ccccc4)o3)C(=N)N21	u	25µM	n	n	n	n
Cc1occc(=O)c1OCc1noc(C(=O)NCc2ccccc2Cl)n1	x	n	x	x	x	x
Cc1cc(C)n(-c2nnc(C)n2/N=C/c2ccccc2OCc2ccccc2Cl)n1	21µM	n	n	u	n	n
FC(F)(F)c1ccccc1-c1nc(Nc2ccncc2)c2ccccc2n1	n	u	x	u	x	x
CCOC(=O)CN1C(=O)S/C(=C/c2cc(C)n(-c3ccccn3)c2C)C1=O	u	n	n	u	n	n
CCOC(=O)C1C(=O)C=C(/C=C/c2ccco2)CC1c1ccccc1 (stereo not given)	x	6.3µM	x	x	x	x
COc1ccc(C(CCN2CCCC(C)C2)c2c(OC)cc(OC)c3c(-c4ccccc4)cc(=O)oc23)cc1 (stereo not given)	2.91µM	u	u	3.26µM	n	u
CCOC(=O)C1CCN(c2ncnc3c2nnn3Cc2ccccc2Cl)CC1	n	n	n	n	n	n
COc1cc2c(cc1OC)C(COc1ccc([N+](=O)[O-])cc1)N(C(C)=O)CC2 (stereo not given)	18.4µM	n	u	23.1µM	n	n
CCNc1ccc(S(=O)(=O)N(CC)CC)cc1NC(=O)c1ccccc1F	x	n	x	x	x	x
CC1CCCC(C)N1C(=O)c1cc(-c2ccc(Cl)c(Cl)c2)on1 (stereo not given)	u	n	n	18µM	n	u
COc1ccc(S(=O)(=O)N2CCCCC2)cc1NC(=O)c1ccc(F)cc1	x	n	x	x	x	x
